Reference: PubChem BioAssay (NCI)
This is part of a sample that, as a whole, favours compounds with a hit. Of some 83,000 tested, about 20% had one in any assay.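 In brief: 96-well plates, 48 h treatment, single concentration, percent growth endpoint.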 Values without a mark were called inactive. Active and inactive are the calls of the source. The calls were made as follows: active = growth percent below 10; inactive = the rest.

system: HL-60(TB) leukemia; assay: NCI-60 one-dose screen, 48 h (100 = growth as untreated, 0 = no growth, -100 = all killed); settings: 10 µM unless noted

Row | Structure (SMILES) | growth
1 | CCC(CC)NCC(C)(C)O | 97.7%
2 | COc1cc2cc(Oc3ccc(NC(=O)c4ccc(Cl)c(C(F)(F)F)c4)cc3)c(C)nc2cc1OC | 17.4%
3 | CCC1CCc2nc3sc(C(=O)Nc4ccccc4F)c(N)c3cc2C1 (stereo not given) | 21.5%
4 | COC(=O)/C=C1\SC(=Nc2cccc(Cl)c2)N(CCc2c[nH]c3ccccc23)C1=O | -37.1% (active)
5 | O=C(N/N=c1/ccoc2cccnc12)N1CCN(c2ncccn2)CC1 | 44.2%
6 | COc1cc(NN=C(c2ccc(O)cc2)c2ccc(O)cc2)c([N+](=O)[O-])cc1[N+](=O)[O-] | 133%
7 | O=C(Nc1cccc(-n2cc(-c3ccncc3)c(-c3ccc(O)c(Cl)c3)n2)c1)Nc1ccc(Cl)c(C(F)(F)F)c1 | -2.7% (active)
8 | Cc1ccc(NC(=O)N[C@@H](Cc2cc(F)cc(F)c2)C(=O)N[C@@H]2C(=O)N3CCC[C@H]3C(=O)N3CCCC[C@H]3C(=O)N[C@@H](C)C(=O)N3C[C@H](C)C[C@H]3C(=O)O[C@H]2C)cc1 | 11.6%
9 | COc1ccc(-c2csc(NC(=O)CN3CCN(CCO)CC3)n2)cc1NS(=O)(=O)c1cccc2c(N(C)C)cccc12 | 93.8%
10 | O=C(CN(C(=O)Cn1c(=O)n2nnnc2c2ccccc21)c1ccccc1C(F)(F)F)Nc1ccc(C(F)(F)F)cc1 | 101%
11 | CC(/C=N/NC(=O)c1cc(-c2ccco2)[nH]n1)=C\c1ccccc1 | 99%
12 | COc1cc(-c2ccc[nH]2)[nH]c1/C=C1\N=C(C)C(CC(=O)OCC(C)(C)C)=C1C | -44.5% (active)
13 | OC(c1cc(C(F)(F)F)nc2c(C(F)(F)F)cccc12)C1CCCCN1 (stereo not given) | 50.3%
14 | COC(=O)/C=C1\SC(=Nc2ccc(C(F)(F)F)cc2)N(CCc2c[nH]c3ccccc23)C1=O | -55.4% (active)
15 | CC(=O)c1cc2c(N)c(C(=O)Nc3cccc4ccncc34)sc2nc1C | 86.2%
16 | O=c1oc2ccc(Br)cc2c(=O)n1-c1ccc(I)cc1F | -49.1% (active)
17 | NCCCNc1nc2ccccc2c2c(=O)c3cc(C(F)(F)F)ccc3sc12 | -23% (active)
18 | CC(=O)Nc1ccc(-n2c(O)c(/C=N/NC(=O)Cc3ccccc3Nc3c(Cl)cccc3Cl)sc2=S)cc1 | 99%
19 | CCCCCCN(CCCCCC)CC(O)c1ccc2c3c(cccc13)CC2 (stereo not given) | 64.6%
20 | CCC(C)(CC)c1ccc(O)c(C)c1 | 105%

Row | Structure (SMILES) | growth
21 | c1c2c(cc3c1OCO3)Cc1cc3c(cc1Cc1cc4c(cc1C2)OCO4)OCO3 | 116%
22 | O=S=Nc1ccc([N+](=O)[O-])cc1 | 102%
23 | O=S1(=O)CCC(N(/N=C/c2ccco2)c2ccccc2)C1 (stereo not given) | 100%
24 | O=c1[nH]c2ccc(Cl)cc2c2ccccc12 | 130%
25 | O=S1(=O)OC(c2ccc(O)c(Cl)c2)(c2ccc(O)c(Cl)c2)c2ccccc21 | 109%
26 | CCCCCS(=O)(=O)Nc1ccc(C(=O)O)cc1 | 101%
27 | O=C(/C=C/C(=O)c1ccccc1)c1ccccc1 | 57.3%
28 | Cn1/c(=N/NC(N)=S)ccc2ccccc21 | 106%
29 | COc1cc2cc3c(=O)n4c(cc5cc(OC)ncc54)c(=O)n3c2cn1 | 89.3%
30 | Cc1c2ccncc2c(C)c2c1c1cc(CO)ccc1n2C | 19.2%
31 | COc1cccc(OC)c1OC(=O)c1ccccc1 | 110%
32 | O=C(N/N=C/c1ccc(O)cc1O)c1ccc(Nc2ccnc(C(F)(F)F)c2)cc1 | 44.1%
33 | CN(C)CCN1C(=O)c2cccc3c(N)ccc(c23)C1=O | -6.78% (active)
34 | CCOC(=O)NC1=NCC(C)(C)S1 | 67.9%
35 | O=S(=O)(Oc1ccc(-c2ccc3sccc3c2)cc1)c1ccccc1 | 99.6%
36 | Cn1c2c(c(=O)[nH]c1=O)NC1=C(C(=O)c3ccccc31)C1(C=C(O)c3ccccc31)N2 (stereo not given) | 109%
37 | COc1cc2cc(CN3CCN(c4nccc(-c5ccc6ccccc6c5)n4)CC3)c(=O)[nH]c2cc1OC | 9.75% (active)
38 | CCCCCCCCn1cc(C2=C(c3coc4ccc(OC)cc34)C(=O)NC2=O)c2ccccc21 | 133%
39 | CC(C)(CO)N(CCO)CCO | 103%
40 | O=C(O)CCCn1c(SCc2c(Cl)cccc2Cl)nc2ccsc2c1=O | -4.86% (active)
